Data on 31 compounds can be found in PubChem BioAssay (EPA / NIEHS).

Several values for one entry are separate records, joined by “and”; a condition that tells them apart may be missing. Identical values can stand only once. Results filed as inconclusive are left out. Activity calls are given as the source filed them. The calls were made as follows: active = hit-call score of the fitted dose curve at least 0.9, where 1 is the maximum; inconclusive = response in the unintended direction; inactive = score below 0.9.

For orientation: AC50 means the concentration at which the activity in the assay is half-maximal.

The target in assay [1] is human CYP1A2, CYP1A2 (gene 1544) (UniProt P05177). The assay is described as follows: NVS_ADME_hCYP1A2: NovaScreen (NVS) CYP450-related Enzyme Activity (ADME) Assay for human CYP1A2 (AID 2283102).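 As to AC50: potency for inhibition since loss of fluorescence marks reduced CYP1A2 activity.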 In short, it runs like this:
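Inhibition scored as decrease in fluorescent product versus acetonitrile negative control. Enzyme: insect-cell recombinant human CYP1A2, substrate-specific, cell-free. Reading at 0.5 h; 10 uM duplicate initial screen with positive and negative controls on every plate.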

The target of assay [2] is human CYP2D6, CYP2D6 (gene 1565) (UniProt P10635). The assay is described as follows: NVS_ADME_hCYP2D6: NovaScreen (NVS) CYP450-related Enzyme Activity (ADME) Assay for human CYP2D6 (AID 2283107). A digest of the protocol: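 Biochemical fluorescence assay, insect-cell-derived enzyme. Read at 1 h; inhibition taken from loss of signal against acetonitrile. Screened at 10 uM in duplicate, with concentration series for actives.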
Chain of human CYP2D6, CYP2D6 (gene 1565) (P10635 whole entry, looked up): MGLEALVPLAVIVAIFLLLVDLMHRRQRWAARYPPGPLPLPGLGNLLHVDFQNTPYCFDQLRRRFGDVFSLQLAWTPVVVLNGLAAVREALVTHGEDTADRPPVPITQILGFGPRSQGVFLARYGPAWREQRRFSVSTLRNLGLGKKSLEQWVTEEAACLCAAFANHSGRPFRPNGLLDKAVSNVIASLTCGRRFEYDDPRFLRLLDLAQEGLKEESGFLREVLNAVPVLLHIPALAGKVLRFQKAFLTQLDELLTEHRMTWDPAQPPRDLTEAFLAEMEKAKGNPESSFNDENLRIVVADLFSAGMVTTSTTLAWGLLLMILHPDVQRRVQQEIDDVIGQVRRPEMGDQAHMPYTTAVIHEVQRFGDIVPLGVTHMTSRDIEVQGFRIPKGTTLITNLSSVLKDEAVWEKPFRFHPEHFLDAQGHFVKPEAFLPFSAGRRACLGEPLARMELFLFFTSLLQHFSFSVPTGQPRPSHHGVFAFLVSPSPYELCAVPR

The target of assay [3] is human CYP2C9, CYP2C9 (gene 1559) (UniProt P11712). The assay is described as follows: NVS_ADME_hCYP2C9: NovaScreen (NVS) CYP450-related Enzyme Activity (ADME) Assay for human CYP2C9 (AID 2283108). A digest of the protocol: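 Fluorescence readout of CYP2C9 activity (SF9-expressed human enzyme) at 0.75 h. The primary screen used 10 uM in duplicate, with concentration-response follow-up for actives; acetonitrile was the negative control.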
Chain of human CYP2C9, CYP2C9 (gene 1559) (P11712 whole entry, looked up): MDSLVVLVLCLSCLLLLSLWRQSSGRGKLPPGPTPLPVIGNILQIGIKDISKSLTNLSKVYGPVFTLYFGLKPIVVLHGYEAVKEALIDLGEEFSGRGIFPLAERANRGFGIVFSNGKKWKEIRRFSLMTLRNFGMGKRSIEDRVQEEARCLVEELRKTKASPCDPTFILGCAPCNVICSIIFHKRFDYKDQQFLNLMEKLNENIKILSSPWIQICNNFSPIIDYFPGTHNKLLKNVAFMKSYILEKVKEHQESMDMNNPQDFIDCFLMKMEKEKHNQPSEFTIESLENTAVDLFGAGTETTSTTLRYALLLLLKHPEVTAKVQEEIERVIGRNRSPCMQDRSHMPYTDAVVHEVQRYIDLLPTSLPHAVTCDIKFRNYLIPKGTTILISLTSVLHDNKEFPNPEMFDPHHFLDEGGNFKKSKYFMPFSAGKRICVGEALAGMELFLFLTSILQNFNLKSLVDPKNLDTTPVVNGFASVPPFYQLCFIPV

Assay [4] has as its target Cytochrome P450 3A4 (Homo sapiens) (UniProt P08684). The assay is described as follows: NVS_ADME_hCYP3A4: NovaScreen (NVS) CYP450-related Enzyme Activity (ADME) Assay for human CYP3A4 (AID 2283110). A digest of the protocol:
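Compounds screened in duplicate at 10 uM, with follow-up concentration-response for actives, against insect-cell-expressed recombinant enzyme. Activity read by fluorescence 0.33 h after dosing; loss of signal versus acetonitrile control indicates inhibition.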

In assay [5] the target is Cytochrome P450 2C19 (Homo sapiens) (UniProt P33261). The assay is described as follows: NVS_ADME_hCYP2C19: NovaScreen (NVS) CYP450-related Enzyme Activity (ADME) Assay for human CYP2C19 (AID 2283113).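 As to AC50: potency for inhibition seen as loss of fluorescent signal.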 In short, it runs like this: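 Biochemical CYP2C19 inhibition screen: insect-cell recombinant protein plus fluorescent substrate, 1 h, fluorescence intensity. Acetonitrile defined baseline activity. Single 10 uM concentration in duplicate, with concentration-response follow-up for actives.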

Assay [6] concerns the target human Beta-secretase (BACE), BACE1 (gene 23621) (UniProt P56817). As to the kind of experiment: NVS_ENZ_hBACE: NovaScreen (NVS) Enzymatic Assay for human Beta-secretase (BACE) (AID 2283140).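 Also: hits are inhibitors that reduce fluorescent substrate signal versus DMSO.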 A digest of the protocol: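 Enzyme activity of SF9-produced BACE1 is measured cell-free by fluorescence, 1 hour post dosing, normalised to DMSO. Screening used 25 uM in duplicate, with concentration-response follow-up for actives.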

Assay [7] has as its target human Acid Phosphatase 1 (ACP1), ACP1 (gene 52) (UniProt P24666). As to the kind of experiment: NVS_ENZ_hACP1: NovaScreen (NVS) Enzymatic Assay for human Acid Phosphatase 1 (ACP1) (AID 2283136). As to the method:
NVS_ENZ_hACP1 is a biochemical, single-readout assay that uses extracted gene-proteins from SF9 in a cell-free assay. Measurements were taken 1.5 hours after chemical dosing in a 384-well plate.NVS_ENZ_hACP1 is one of one assay component(s) measured or calculated from the NVS_ENZ_hACP1 assay. It is designed to make measurements of enzyme activity, a form of enzyme reporter, as detected with fluorescence intensity signals by Fluorescence and electrophoretic mobility shift technology.Data from the assay component NVS_ENZ_hACP1 was analyzed into 1 assay endpoint. This assay endpoint, NVS_ENZ_hACP1, was analyzed in the positive analysis fitting direction relative to DMSO as the negative control and baseline of activity. Using a type of enzyme reporter, loss-of-signal activity can be used to understand changes in the enzymatic activity as they relate to the gene ACP1. Furthermore, this assay endpoint can be referred to as a primary readout, because this assay has produced multiple assay endpoints where this one serves a enzymatic activity function. To generalize the intended target to other relatable targets, this assay endpoint is annotated to the phosphatase intended target family, where the subfamily is acid phosphatase. […]

The target of another assay is Caspase-3 (Homo sapiens) (UniProt P42574). The assay is described as follows: NVS_ENZ_hCASP3: NovaScreen (NVS) Enzymatic Assay for human Caspase 3 (CASP3) (AID 2283139). The protocol: NVS_ENZ_hCASP3 is a biochemical, single-readout assay that uses extracted gene-proteins from E. coli in a cell-free assay. Measurements were taken 1 hour after chemical dosing in a 96-well plate.NVS_ENZ_hCASP3 is one of one assay component(s) measured or calculated from the NVS_ENZ_hCASP3 assay. It is designed to make measurements of enzyme activity, a form of enzyme reporter, as detected with fluorescence intensity signals by Fluorescence technology.Data from the assay component NVS_ENZ_hCASP3 was analyzed into 1 assay endpoint. This assay endpoint, NVS_ENZ_hCASP3, was analyzed in the positive analysis fitting direction relative to DMSO as the negative control and baseline of activity. […] Furthermore, this assay endpoint can be referred to as a primary readout, because this assay has produced multiple assay endpoints where this one serves a enzymatic activity function. […]
Chain of Caspase-3 (Homo sapiens) (P42574 whole entry, looked up): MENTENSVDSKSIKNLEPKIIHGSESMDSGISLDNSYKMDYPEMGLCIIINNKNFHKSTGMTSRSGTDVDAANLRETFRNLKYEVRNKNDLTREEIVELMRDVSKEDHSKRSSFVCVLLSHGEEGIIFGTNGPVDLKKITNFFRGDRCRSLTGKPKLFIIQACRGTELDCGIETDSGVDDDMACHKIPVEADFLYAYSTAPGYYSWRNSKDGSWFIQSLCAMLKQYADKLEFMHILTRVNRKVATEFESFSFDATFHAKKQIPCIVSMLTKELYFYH
Binding assays used specific radioligands (tritiated, iodinated) with non-radioactive competitive displacement ligands in agonist or antagonist protocols (as indicated) and various reference compounds and inhibitors to titrate specific binding to receptors and transporters. Most enzyme assays (CYPs, kinases, phosphatases, proteases, HDACs) used recombinant protein and specific substrates (fluorescence mostly, some colorimetric and radioactive) and inhibitors, followed by a biochemical separation of substrate and product. […]

Assay [8] deals with human AKT serine/threonine Kinase 1 (AKT1), AKT1 (gene 207) (UniProt P31749). The assay is described as follows: NVS_ENZ_hAKT1: NovaScreen (NVS) Enzymatic Assay for human AKT serine/threonine Kinase 1 (AKT1) (AID 2283138). In short, it runs like this: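 A biochemical assay with recombinant enzyme and specific substrate, read by fluorescence intensity with mobility-shift separation 1 hour after dosing. Actives from 25 uM duplicate screening were titrated up to 50 uM against DMSO baseline.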
Chain of human AKT serine/threonine Kinase 1 (AKT1), AKT1 (gene 207) (P31749 whole entry, looked up): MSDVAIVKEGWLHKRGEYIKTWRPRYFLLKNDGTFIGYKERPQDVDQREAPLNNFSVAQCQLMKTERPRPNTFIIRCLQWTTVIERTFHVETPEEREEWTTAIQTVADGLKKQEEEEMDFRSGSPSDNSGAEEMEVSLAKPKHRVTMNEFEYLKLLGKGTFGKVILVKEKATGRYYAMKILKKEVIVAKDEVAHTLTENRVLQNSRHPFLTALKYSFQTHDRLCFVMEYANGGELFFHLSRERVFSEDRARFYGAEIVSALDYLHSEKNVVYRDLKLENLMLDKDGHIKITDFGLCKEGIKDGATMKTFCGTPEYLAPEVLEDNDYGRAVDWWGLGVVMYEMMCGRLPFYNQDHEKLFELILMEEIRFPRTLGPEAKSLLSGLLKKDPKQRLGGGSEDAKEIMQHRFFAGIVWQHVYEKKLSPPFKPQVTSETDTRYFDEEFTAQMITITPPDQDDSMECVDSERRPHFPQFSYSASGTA

The target in assay [9] is human Caspase 5 (CASP5), CASP5 (gene 838) (UniProt P51878). The assay is described as follows: NVS_ENZ_hCASP5: NovaScreen (NVS) Enzymatic Assay for human Caspase 5 (CASP5) (AID 2283137). A digest of the protocol: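 Caspase 5 enzyme activity, detected as fluorescence signal loss, is measured in a biochemical format using E. coli-expressed protein. Reading occurs 2 hours post-dosing. Screening runs at 25 uM, with confirmed actives titrated to 50 uM maximum.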
Chain of human Caspase 5 (CASP5), CASP5 (gene 838) (P51878 whole entry, looked up): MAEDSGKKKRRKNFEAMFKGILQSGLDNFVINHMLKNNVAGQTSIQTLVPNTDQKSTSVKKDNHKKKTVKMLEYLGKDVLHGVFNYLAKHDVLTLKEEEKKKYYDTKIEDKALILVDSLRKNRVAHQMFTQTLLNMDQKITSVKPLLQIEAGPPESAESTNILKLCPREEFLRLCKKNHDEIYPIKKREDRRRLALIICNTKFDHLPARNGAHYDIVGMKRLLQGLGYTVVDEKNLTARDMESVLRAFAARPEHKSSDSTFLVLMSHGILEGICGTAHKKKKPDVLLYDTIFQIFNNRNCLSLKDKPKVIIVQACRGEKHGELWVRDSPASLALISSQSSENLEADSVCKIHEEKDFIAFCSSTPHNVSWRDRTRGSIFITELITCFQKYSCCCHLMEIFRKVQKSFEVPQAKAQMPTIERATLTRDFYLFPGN

Chain of human CYP1A2, CYP1A2 (gene 1544) (P05177 whole entry, looked up): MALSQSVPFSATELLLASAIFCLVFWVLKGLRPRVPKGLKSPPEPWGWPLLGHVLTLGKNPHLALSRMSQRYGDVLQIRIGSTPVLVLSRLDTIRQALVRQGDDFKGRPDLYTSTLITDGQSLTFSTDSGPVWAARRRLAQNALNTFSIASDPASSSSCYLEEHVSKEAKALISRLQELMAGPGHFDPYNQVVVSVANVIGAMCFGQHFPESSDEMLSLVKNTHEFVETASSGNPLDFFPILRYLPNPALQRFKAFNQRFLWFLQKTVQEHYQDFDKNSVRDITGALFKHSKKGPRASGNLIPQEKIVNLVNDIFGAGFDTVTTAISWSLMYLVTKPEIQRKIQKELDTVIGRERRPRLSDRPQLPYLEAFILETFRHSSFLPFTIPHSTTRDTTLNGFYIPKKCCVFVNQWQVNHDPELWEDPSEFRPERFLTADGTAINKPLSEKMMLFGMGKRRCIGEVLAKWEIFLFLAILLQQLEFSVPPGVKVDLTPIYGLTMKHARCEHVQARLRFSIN
Chain of Cytochrome P450 3A4 (Homo sapiens) (P08684 whole entry, looked up): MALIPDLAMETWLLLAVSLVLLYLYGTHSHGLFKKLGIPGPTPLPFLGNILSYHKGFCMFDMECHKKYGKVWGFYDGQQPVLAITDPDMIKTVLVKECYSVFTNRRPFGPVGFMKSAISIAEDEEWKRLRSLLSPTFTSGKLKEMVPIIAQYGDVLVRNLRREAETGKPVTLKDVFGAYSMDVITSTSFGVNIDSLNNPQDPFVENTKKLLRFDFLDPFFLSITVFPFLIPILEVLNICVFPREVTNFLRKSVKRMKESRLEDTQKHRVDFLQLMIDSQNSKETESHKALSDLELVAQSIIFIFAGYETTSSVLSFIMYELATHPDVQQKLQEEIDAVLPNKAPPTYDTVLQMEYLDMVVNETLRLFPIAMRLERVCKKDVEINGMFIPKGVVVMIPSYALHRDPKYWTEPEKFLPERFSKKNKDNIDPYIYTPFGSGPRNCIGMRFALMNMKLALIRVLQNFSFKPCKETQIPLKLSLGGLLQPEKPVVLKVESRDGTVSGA
Chain of human Beta-secretase (BACE), BACE1 (gene 23621) (P56817 whole entry, looked up): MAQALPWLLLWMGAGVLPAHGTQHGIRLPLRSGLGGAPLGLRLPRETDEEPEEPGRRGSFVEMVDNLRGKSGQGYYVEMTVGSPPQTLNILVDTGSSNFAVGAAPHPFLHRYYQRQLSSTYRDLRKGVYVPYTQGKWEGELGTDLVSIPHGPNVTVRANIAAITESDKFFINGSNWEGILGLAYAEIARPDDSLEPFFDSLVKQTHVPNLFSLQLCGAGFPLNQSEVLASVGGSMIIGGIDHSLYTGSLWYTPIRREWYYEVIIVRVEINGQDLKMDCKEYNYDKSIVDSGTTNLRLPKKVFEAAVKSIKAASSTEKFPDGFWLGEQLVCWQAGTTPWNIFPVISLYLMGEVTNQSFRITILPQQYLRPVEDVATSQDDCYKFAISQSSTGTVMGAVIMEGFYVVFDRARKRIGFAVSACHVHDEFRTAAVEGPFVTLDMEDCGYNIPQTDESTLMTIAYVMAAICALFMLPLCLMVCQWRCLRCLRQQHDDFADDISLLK
Chain of human Acid Phosphatase 1 (ACP1), ACP1 (gene 52) (P24666 whole entry, looked up): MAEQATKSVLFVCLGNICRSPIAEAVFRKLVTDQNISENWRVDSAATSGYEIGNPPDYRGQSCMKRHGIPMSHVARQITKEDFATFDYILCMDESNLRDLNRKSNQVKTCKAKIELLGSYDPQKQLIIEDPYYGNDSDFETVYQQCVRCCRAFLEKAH

As for `CCCCCCCCCC`, the compound was classed as inactive in [1], in assay [2] and in assay [6]. Besides, the AC50 was 15.1 µM (active) in [3], 6.55 µM (active) in assay [4] and 5.72 µM (active) in assay [5].

`CCCCCCOC(=O)CC(CC(=O)OCCCCCC)(OC(=O)CCC)C(=O)OCCCCCC`: in assay [5], the AC50 is 2.71 µM (active).

On to `Cc1nc(-c2ccccn2)ncc1C(=O)Nn1cc(C)c2cc(F)ccc21`, for which the result in [7] was inactive.

In the case of `NC(=O)NN=Cc1ccc([N+](=O)[O-])o1`, the concentration at half-maximal activity (AC50) in the assay with Caspase-3 (Homo sapiens) is 20.9 µM (active).

`CCN(CC)C(=S)SSC(=S)N(CC)CC`: the concentration at half-maximal activity (AC50) in assay [1] is 1.2 µM (active); in assay [3], 3.12 µM (active).

For the compound `COc1cc(C(C)C)c2c(c1)S(=O)(=O)N(COc1cc(=O)n3cccc(OCCN4CCCCC4)c3n1)C2=O`, in [4], the AC50 is 0.9 µM (active).

As for `NC(=O)N1c2ccccc2C=Cc2ccccc21`, the call in assay [5] was inactive.

Regarding `CCCCN1C(=O)[C@@H]([C@H](O)C2CCCCC2)NC(=O)C12CCN(Cc1ccc(Oc3ccc(C(=O)O)cc3)cc1)CC2`, the result in [6] was inactive.

As for `CCCC(CCC)C(=O)O`, the half-maximal activity concentration (AC50) in assay [5] is 10 µM (active). The compound was classed as inactive in [8].

With `COCc1nnc(-c2ccc[n+]([O-])c2)n1-c1c(Cl)c(Cl)cc2[nH]c(=O)c(=O)[nH]c12`, the AC50 in assay [5] is 4.13 µM (active).

Turning to `OC(Cn1cncn1)(Cn1cncn1)c1ccc(F)cc1F`, the compound was called inactive in assay [3].

For `CCCCCCCC/C=C\CCCCCCCC(=O)OC[C@@H](O)[C@H]1OC[C@H](O)[C@H]1O`, the AC50 in [3] is 16.5 µM (active); in assay [6] it was 6.7 µM (active). Moreover, the compound was classed as inactive in [8].

Consider `OCCOCCOCCO`, for which, in assay [4], the compound was called inactive.

Regarding `Cc1nccn1-c1ccc(Sc2cccc(C3(C(N)=O)CCOCC3)c2)cc1`, the AC50 in assay [3] is 5.01 µM (active); in [5], 5.95 µM (active).

For `S=P(N1CC1)(N1CC1)N1CC1`, the AC50 in assay [5] is 5.2 µM (active); in assay [6] it was 22.4 µM (active).

With `OCc1c[nH]c2ccccc12`, the AC50 in assay [5] is 0.574 µM (active); in assay [9], 25 µM (active) and 29.7 µM (active); in assay [6], 25 µM (active).

With `NNC(=O)c1ccncc1`, the AC50 in [5] is 1.49 µM (active). The compound was called inactive in assay [8].

Regarding `C=CCc1cc(S(=O)(=O)c2ccc(O)c(CC=C)c2)ccc1O`, the AC50 is 3.26 µM (active) in [1]; 0.567 µM (active) in assay [2]; 0.118 µM (active) in assay [3]; 4.54 µM (active) in [4]; 0.164 µM (active) in [5]; 15.2 µM (active) in assay [6].

As for `CC(C)C(=O)Nc1ccc([N+](=O)[O-])c(C(F)(F)F)c1`, the results for the half-maximal activity concentration (AC50) in [1] and in assay [5] were 5.33 µM (active) and 3.2 µM (active), respectively. Besides, the call in assay [3] was inactive.

With `CCCOc1ccc(S(=O)(=O)N2CCN(CC)CC2)cc1-c1nc2c(CC)n(Cc3ccccn3)nc2c(=O)[nH]1`, the AC50 in [3] is 2.98 µM (active); in assay [5], 1.45 µM (active).

With `CCCCCCCCCCCCCCCCOS(=O)(=O)O`, the AC50 was 2.18 µM (active) in assay [9] and 1.27 µM (active) in assay [6].

Consider `O=C(NO)C1(NS(=O)(=O)c2ccc(Oc3ccc(F)cc3)cc2)CCOCC1`, for which the compound was called inactive in assay [5].

Consider `CCn1nc(C)c2c1C(=O)NCC(c1ccc(O)cc1)=N2`, for which the concentration at half-maximal activity (AC50) in [2] is 6.23 µM (active).

For `O=C1CN(N=Cc2ccc([N+](=O)[O-])o2)C(=O)N1`, the AC50 in assay [2] was 4.5 µM (active).

`c1ccc(C(O[C@@H]2CCCN(CCc3ccc4c(c3)OCO4)C2)c2ccccc2)cc1`: the AC50 is 5.35 µM (active) in assay [1], 1.59 µM (active) in assay [2], 6.98 µM (active) in assay [3] and 5.04 µM (active) in [5].

On to `O=S(=O)(O)c1ccc(N=Nc2c(O)ccc3cc(S(=O)(=O)O)ccc23)cc1`, for which the AC50 in the assay with Caspase-3 (Homo sapiens) is 37.7 µM (active).

`Cc1ncc([C@@H](CCCCCCc2ccc3c(n2)NCCC3)CC(=O)O)cn1`: the call in assay [7] and in assay [8] was inactive.

Turning to `O=C(N[C@H](CO)[C@H](O)c1ccc([N+](=O)[O-])cc1)C(Cl)Cl`, the compound was classed as inactive in assay [6].

With `CC[C@H](C)C(=O)O[C@H]1C[C@H](O)C=C2C=C[C@H](C)[C@H](CC[C@@H](O)C[C@@H](O)CC(=O)O)[C@H]21`, the outcome in [3] and in assay [6] was inactive.

Take `O=c1[nH]cnc2c1ncn2[C@H]1CC[C@@H](CO)O1`: the compound was classed as inactive in assay [8].

Regarding `CCCCC(CC)C(=O)OCCOCCOCCOC(=O)C(CC)CCCC` (centres undefined), the compound was classed as inactive in [6].
